Inconclusive results are not listed. A call without a number means that no potency is given here. The source made the active and inactive calls. Unless noted, calls come from the whole dose curve; as a rule, active = well fitted curve in the direction sought with a large enough effect; inconclusive = small, poorly fitted or top-dose-only effect, or another doubt; inactive = no such curve, though single readings can be large; an effect the other way counts as inactive or inconclusive.
Columns and labels:
[1] = Cytotoxicity counterscreen for NFkB agonists and antagonists (AID 624476);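 note: cells exposed to compound for 48 hours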
[2] = qHTS Assay for Identification of Small Molecule Agonists for NFkB Signaling Pathway. (AID 624478);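 note: compounds tested together with TNF alpha at its EC50 of 10 pM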
Procedure, shortened: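 ME-180 cervical carcinoma, stable NFkB-RE beta-lactamase reporter; 1000 cells/well, overnight attachment; cpd + TNF alpha 10 pM final, 5 h 37 C; LiveBLAzer 2 h RT; FRET 460/530 nm, ex 405 nm.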

[3] = Cell Proliferation Assay against the TMD8 Cell Line (AID 651645); settings: TMD8 DLBCL cell line proliferation/viability; at 46.1 µM (top of the series) unless noted;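 note: cells exposed to compound for 48 h before reading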
Procedure, shortened: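 Luminescent ATP read-out (CellTiter-Glo, 15 min RT) after 48 h compound exposure of log-growing TMD8 cells at 37C; percent activity scaled between DMSO as 100% and 9.2 uM bortezomib final as 0%.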

[4] = Cell Proliferation Assay against the HBL1 Cell Line (AID 651646); settings: HBL1 DLBCL cells; at 46.1 µM (top of the series) unless noted;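 note: cells exposed to compound for 48 h before reading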
Procedure, shortened: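 HBL1 ABC DLBCL cells, 500/well in RPMI with 5% FBS, treated for 48 h at 37C. Viability read by CellTiter-Glo luminescence, normalized to DMSO as 100% and 9.2 uM bortezomib as 0%.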

[5] = Cell Proliferation Assay against the TMD8 Cell Line (Caspase readout at 16 hrs) (AID 651712); note: potency is the fitted concentration of half-maximal effect
Procedure, shortened: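 TMD8 cells in RPMI with 5% FBS were treated with compound for 16 h at 37 C, then caspase 3/7 activation was read by Caspase-Glo luminescence. Percent activity was scaled to DMSO (0%) and 9.2 uM bortezomib final (100%).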

[6] = Cell Proliferation Assay against the TMD8 Cell Line (Caspase readout at 8 hrs) (AID 651713); note: potency is the fitted concentration of half-maximal effect
Procedure, shortened: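 Seed log-phase TMD8 cells, add compound by pin tool, incubate 8 h at 37C under 5% CO2, equilibrate to room temperature, add Caspase-Glo, wait 15 min, read luminescence; percent activity uses DMSO and 9.2 uM bortezomib controls.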

[7] = qHTS Assay for Identification of Small Molecule Antagonists for NFkB Signaling Pathway. (AID 624479; calls by dose curve;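 note: pathway stimulated with TNF alpha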)
[8] = qHTS assay for small molecule agonists of the antioxidant response element (ARE) signaling pathway (AID 651741; active = well fitted activation curve with a large enough effect in the signal ratio; the % refers to the signal ratio; note: potency is the fitted concentration of half-maximal effect)
Procedure, shortened: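 CellSensor ARE-bla HepG2 cells (2,000/well) carrying ARE-driven beta-lactamase, exposed 16 h at 37 C. LiveBLAzer B/G FRET substrate added for 2 h at room temperature; fluorescence intensity read.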

Compound: O=C(C1CC1)N1CC[C@@H](Cn2c(-c3ccc(-c4ccc5occc5c4)cc3)nc3cnccc32)C1
- Potency [1]: inactive
- outcome [2]: inactive
- viability (% of control) [3]: 5.56%
- viability, percent of control [4]: 48.4%
- Potency [5]: 8.33 µM (active)
- Potency [6]: 26.4 µM (active)

Compound: CCCc1nn(C)c2c(=O)[nH]c(-c3cc(S(=O)(=O)N4CCN(C)CC4)ccc3OCC)nc12
- Potency [1]: inactive
- outcome [2]: inactive
- Potency [7]: inactive
- viability, percent of control [4]: 106%
- Potency [5]: inactive
- Potency [6]: inactive

Compound: CC(c1cc2ccccc2s1)N(O)C(N)=O (centres undefined)
- Potency [1]: inactive
- outcome [2]: inactive
- Potency [7]: inactive
- viability, percent of control [4]: 96.2% [at 92.2 µM]
- Potency [5]: inactive
- Potency [6]: inactive

Compound: COc1ccccc1-c1cccc(-c2c(O)c3cc(C#N)c(Cl)cc3[nH]c2=O)c1
- Potency [1]: inactive
- outcome [2]: inactive
- viability (% of control) [3]: 86.6%
- viability, percent of control [4]: 80.1%
- Potency [5]: inactive
- Potency [6]: inactive

Compound: COc1ccc2nc(S(=O)Cc3ncc(C)c(OC)c3C)[nH]c2c1 (centres undefined)
- Potency [1]: inactive
- outcome [2]: inactive
- Potency [7]: inactive
- viability, percent of control [4]: 89.4%
- Potency [5]: inactive
- Potency [6]: inactive
- Potency [8]: 27.3 µM (active)

Compound: COc1ccc(CCN2CCN(CCCc3ccccc3)CC2)cc1OC
- Potency [1]: inactive
- outcome [2]: inactive
- Potency [7]: inactive
- viability, percent of control [4]: 85.9%
- Potency [5]: inactive
- Potency [6]: inactive

Compound: O=C(O)CCc1ccc(NCc2cccc(Oc3ccccc3)c2)cc1
- Potency [1]: inactive
- outcome [2]: inactive
- Potency [7]: inactive
- viability, percent of control [4]: 95.9%
- Potency [5]: inactive
- Potency [6]: inactive

Compound: CNC(=O)c1ccc(N2C(=S)N(c3ccc(C#N)c(C(F)(F)F)c3)C(=O)C2(C)C)cc1F
- Potency [1]: inactive
- outcome [2]: inactive
- viability (% of control) [3]: 78.7%
- viability, percent of control [4]: 83.2%
- Potency [5]: inactive
- Potency [6]: inactive
